Measurements published in PubChem BioAssay (NCATS).
Records with an inconclusive call do not appear. The source made the active and inactive calls. Calls come from the whole dose curve; as a rule, active = well fitted inhibition curve with a large enough effect; inconclusive = small, poorly fitted or top-dose-only effect; inactive = no such curve, though single readings can be large or run the other way.

The molecules below were run against Cytochrome P450 2C19 (Homo sapiens) (UniProt P33261) (assay: qHTS Assay for Inhibitors and Substrates of Cytochrome P450 2C19 (AID 899; note: nearly all actives have a fitted effect of over 60% in size)). Conditions: recombinant CYP2C19, luciferin-H EGE luminescence; series mostly up to 57.1 µM.
How it was run: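 Luminescence readout of luciferin formed from 10uM Luciferin-H EGE (KM level) by 5 nM CYP2C19 in 50mM KPO4. 60 min NADPH-driven reaction at 37C after 10 min compound preincubation; data scaled to 57uM ketoconazole inhibition.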
Potency is the fitted concentration of half-maximal effect.

Sequence of Cytochrome P450 2C19 (Homo sapiens) (P33261 whole entry, looked up): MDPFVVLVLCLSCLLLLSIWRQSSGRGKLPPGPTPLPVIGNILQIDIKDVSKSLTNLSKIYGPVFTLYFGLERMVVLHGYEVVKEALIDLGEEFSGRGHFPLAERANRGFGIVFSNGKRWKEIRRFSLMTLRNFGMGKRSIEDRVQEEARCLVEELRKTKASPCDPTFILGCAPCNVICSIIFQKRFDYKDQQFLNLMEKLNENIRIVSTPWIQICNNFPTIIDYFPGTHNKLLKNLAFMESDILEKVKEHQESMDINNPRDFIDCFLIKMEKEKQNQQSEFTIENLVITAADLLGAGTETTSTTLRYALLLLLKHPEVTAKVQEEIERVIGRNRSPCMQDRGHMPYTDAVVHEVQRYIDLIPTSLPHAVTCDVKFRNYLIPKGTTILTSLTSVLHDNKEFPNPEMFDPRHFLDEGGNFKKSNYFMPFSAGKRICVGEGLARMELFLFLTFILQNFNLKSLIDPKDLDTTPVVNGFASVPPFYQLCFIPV

Potency, active:
CCC/C=C(\CCC)C(NC(=O)c1cccs1)c1ccc(C(=O)OC)cc1 (centres undefined) 0.794 µM
C[C@@H](C(=O)O)[C@H]1C[C@]1(C)[C@H](NC(=O)OCc1ccccc1)c1ccccc1 7.94 µM
COc1ccc2nc3c(cc2c1)Cc1ccccc1-3 2.51 µM
c1ccc2c(c1)Cc1cc3cc4c(cc3nc1-2)OCO4 1.26 µM
C[C@@H](C(=O)NCc1ccc(S(C)(=O)=O)cc1)[C@@H]1C[C@@]1(C)[C@@H](NC(=O)OCc1ccccc1)c1ccccc1 1.26 µM
CCC[C@@H]1C[C@@]1(CCC)C(NC(=O)c1ccco1)c1ccc(Cl)cc1 (some centres undefined) 3.16 µM
COC(=O)[C@@]1(Cc2ccc(OC)cc2)[C@H]2c3cc(C(=O)N4CCCC4)n(Cc4cc(F)cc5c4OCOC5)c3C[C@H]2CN1C(=O)c1ccccc1 7.94 µM
COC(=O)[C@H]1C[C@@H]1[C@H](NC(=O)c1ccccc1)c1ccccc1 7.94 µM
CCC/C=C(\CCC)C(NS(=O)(=O)c1ccc(C(F)(F)F)cc1)c1ccc(-c2ccccc2)cc1 (centres undefined) 7.94 µM
COC(=O)[C@@H]1C[C@H]1[C@@H](NC(=O)c1ccccc1)c1ccccc1 1.26 µM
S=C(Nc1ccccc1)Nc1ccccc1C#Cc1ccccc1 3.16 µM
CCC[C@@H]1C[C@@]1(CCC)C(NS(=O)(=O)c1cccc2cccnc12)c1ccc(Cl)cc1 (some centres undefined) 3.16 µM
COC(=O)[C@H]1C[C@@H]1[C@H](NC(=O)OCc1ccccc1)c1ccccc1 3.16 µM
c1ccc2c(c1)Cc1cc3ccccc3nc1-2 5.01 µM
CCCCCC1=C2CNC(Cc3ccccc3)(C(=O)OC)C=C2C(C)C1=O (centres undefined) 6.31 µM
CCCC[C@@H]1C[C@H]1C(NC(=O)c1ccccc1)c1ccccc1 (some centres undefined) 0.398 µM
COC(=O)[C@@]1(Cc2ccc(OC)cc2)[C@H]2c3cc(C(=O)N(C)C)[nH]c3C[C@H]2CN1C(=O)c1ccccc1 5.01 µM
CCC/C=C(\CCC)C(NS(=O)(=O)c1cccc2cccnc12)c1ccc(C(=O)OC)cc1 (centres undefined) 3.16 µM
COC(=O)[C@@]1(Cc2ccccc2)[C@H]2c3cc(C(=O)N4CCCC4)n(Cc4ccc(O)c(OC)c4)c3C[C@H]2CN1C(=O)c1ccccc1 0.501 µM
C[C@@H](C(=O)Nc1ccc2ccccc2c1)[C@H]1C[C@]1(C)[C@H](NS(=O)(=O)c1ccc2ccccc2c1)c1ccccc1 0.251 µM

Potency, inactive:
CC(C)C[C@@H](CC(=O)N[C@@H](CCC(=O)O)CC(=O)O)NC(=O)[C@@H]1CCCC[C@H]1NC(=O)C[C@H](CCCN)NC(=O)C[C@H](CO)NC(=O)[C@@H]1CNCC[C@H]1N
CCCCCCN(C(=O)CCCCCN1C(=O)NC(c2ccc(-c3ccccc3)cc2)C(C(=O)OCc2ccccc2)=C1C)C(C(=O)NCCCC)c1ccc(OCC(=O)OC)c(C(=O)OC)c1 (centres undefined)
CCCC[C@@H]1C[C@H]1C(NC(=O)c1cccs1)c1ccc(C(F)(F)F)cc1 (some centres undefined)
CC(C)C[C@@H](CC(=O)N[C@H](CC(=O)N[C@@H]1CCCC[C@H]1C(=O)N[C@H](CC(=O)N[C@@H](CCC(=O)O)CC(=O)O)CC(C)C)C(C)C)NC(=O)[C@@H]1CCCC[C@H]1N
CC[C@H]1C2=C3C(CC[C@H]4C(OC)OC[C@](C)([C@@H]34)N(C(=O)OC(C)(C)C)C2)C(CO)C1CO (some centres undefined)
CC[C@H]1C(=O)OC[C@@H]1Cc1cncn1C
CC[C@@H]1OC(=O)[C@@H](C)[C@H](O[C@@H]2C[C@@](C)(OC)[C@@H](O)[C@H](C)O2)[C@H](C)[C@H](O[C@@H]2O[C@@H](C)C[C@@H](N(C)C)[C@H]2O)[C@@](C)(O)C[C@H](C)C(=O)[C@@H](C)[C@H](O)[C@@]1(C)O
CC(C)C[C@@H](CC(=O)N[C@H](CC(=O)N[C@@H]1CCNC[C@H]1C(=O)N[C@H](CC(=O)N[C@@H](CCC(=O)O)CC(=O)O)Cc1ccccc1)C(C)C)NC(=O)[C@@H]1CNCC[C@H]1N
CC(C)[C@@H](CC(=O)N[C@@H]1CCNC[C@H]1C(=O)N[C@H](CC(=O)N[C@@H](CCC(=O)O)CC(=O)O)Cc1c[nH]c2ccccc12)NC(=O)C[C@H](Cc1ccccc1)NC(=O)[C@@H]1CNCC[C@H]1N
